Results filed as inconclusive are left out. Where a call stands in place of a potency, no number is given. Active and inactive are the calls of the source. Calls follow the shape of the dose curve; as a rule, active = well fitted inhibition curve with a large enough effect; inconclusive = small, poorly fitted or top-dose-only effect; inactive = no such curve, though single readings can be large or run the other way.
Assay: qHTS to identify inhibitors of the type 1 interferon - major histocompatibility complex class I in skeletal muscle: primary screen against the NCATS Mechanism Interrogation Plate v5.0 (MIPE) Libary (AID 1347411); also: nearly all actives have a fitted effect of over 65% in size
Conditions: iHSKM cells + IFN-b, HiBiT-tagged MHC-I luminescence, 24 h; series mostly up to 45.8 µM
In short: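 Immortalized human myoblasts (C25cl48) with HiBit knocked into endogenous HLA-B*08:01 were stimulated with 4 ng/ml IFN-beta and given compounds in 11-point 1:3 titration from 46 uM. After 24 h at 37 C, lytic HiBiT luminescence was read.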
Potency is read from the fitted curve at half-maximal effect.

| Compound | Potency |
| --- | --- |
| CC(C)(F)C[C@H](N[C@@H](c1ccc(-c2ccc(S(C)(=O)=O)cc2)cc1)C(F)(F)F)C(=O)NC1(C#N)CC1 | inactive |
| C[C@]12CC[C@@H]3c4ccc(O)cc4CC[C@H]3[C@H]1[C@@H](O)[C@@H](O)[C@H]2O | inactive |
| O=C(O)CCC=CCC[C@@H]1[C@H](N2CCCCC2)[C@@H](O)C[C@@H]1OCc1ccc(-c2ccccc2)cc1 | inactive |
| CCOC(=O)N1c2ccc(C(F)(F)F)cc2[C@@H](N(Cc2cc(C(F)(F)F)cc(C(F)(F)F)c2)C(=O)OC)C[C@H]1CC | inactive |
| Cc1ccc(S(=O)(=O)Nc2nc3ccccc3nc2Nc2ccc3nsnc3c2)cc1 | inactive |
| Cc1cccc(-c2[nH]c(C(C)(C)C)nc2-c2ccc3c(c2)OCO3)n1 | inactive |
| COc1cc(F)c(C(C)C)cc1-c1ccc(C(F)(F)F)cc1CN1C(=O)O[C@H](c2cc(C(F)(F)F)cc(C(F)(F)F)c2)[C@@H]1C | inactive |
| OC1CCC(Nc2ncc3nc(Nc4c(F)cc(F)cc4F)n([C@@H]4CCOC4)c3n2)CC1 (stereo partly drawn) | inactive |
| O=C(O)c1ccc(O)c2ncc(N3CCOCC3)cc12 | inactive |
| COc1cc2nccc(Oc3ccc(NC(=O)Nc4ccc(F)cc4F)c(F)c3)c2cc1OC | 10.4 µM (active) |
| CC[C@@H]([C@H](C)O)n1ncn(-c2ccc(N3CCN(c4ccc(OCC5CO[C@@](Cn6cncn6)(c6ccc(F)cc6F)C5)cc4)CC3)cc2)c1=O (stereo partly drawn) | inactive |
| CC1CNc2c(cccc2S(=O)(=O)N[C@@H](CCCN=C(N)N)C(=O)N2CC[C@@H](C)C[C@@H]2C(=O)O)C1 (stereo partly drawn) | inactive |
| Nc1ccn([C@@H]2O[C@H](CO)[C@@H](O)[C@H]2O)c(=O)n1 | inactive |
| CN(C)N=Nc1nc[nH]c1C(N)=O | inactive |
| CCC(c1ccc(O)cc1)C(CC)c1ccc(O)cc1 (stereo not drawn) | inactive |
| COc1cc2c(cc1OC)CC(=O)N(CCCN(C)C[C@H]1Cc3cc(OC)c(OC)cc31)CC2 | inactive |
| NC[C@H]1O[C@H](O[C@@H]2[C@@H](O)[C@@H](O[C@H]3O[C@H](CO)[C@@H](O)[C@H](N)[C@@H]3O)[C@H](N)C[C@@H]2N)[C@H](O)[C@@H](O)[C@H]1O | inactive |

| Compound | Potency |
| --- | --- |
| Cc1ccc(C2=Nc3ccc(Cl)cc3OC2)cc1 | inactive |
| O=C(NCCCCN1CCOCC1)c1cc2ccccc2o1 | inactive |
| N[C@@H](CC(=O)N1CCn2c(nnc2C(F)(F)F)C1)Cc1cc(F)c(F)cc1F | inactive |
| COC1CCC(C(=O)c2ccc3nc4c(cc3c2)CCCO4)CC1 (stereo not drawn) | inactive |
| O=C(NC[C@H](O)CO)c1ccncc1Nc1ccc(I)cc1F | inactive |
| CCOC(=O)c1c(CSc2ccccc2)n(C)c2cc(Br)c(O)c(CN(C)C)c12 | inactive |
| CCCCC(C)(C)[C@H](O)C=C[C@H]1[C@H](O)CC(=O)[C@H]1CC=CCCCC(=O)O | inactive |
| CN1C(=O)C[C@H](C(=O)N[C@@H](Cc2cnc[nH]2)C(=O)N2CCC[C@@H]2C(N)=O)NC1=O | inactive |
| CC[C@H](C=C[C@@H](C)[C@H]1CC[C@H]2[C@@H]3CC=C4C[C@@H](O)CC[C@]4(C)[C@@H]3CC[C@]12C)C(C)C | inactive |
| Cc1cc(NC(=O)Nc2ccc(N(C)C)cc2)c2cc(F)cc(F)c2n1 | inactive |
| CCC(=O)NCC[C@@H]1CCc2ccc3c(c21)CCO3 | inactive |
| CC[C@H](C)C(=O)O[C@H]1C[C@H](O)C=C2C=C[C@H](C)[C@H](CC[C@@H](O)C[C@@H](O)CC(=O)O)[C@H]21 | inactive |
| CN1CCN(c2ncc(-c3cc(Cl)cc(Cl)c3Cl)c(N)n2)CC1 | inactive |
| C#CCN(C)CC1=Cc2ccccc2Oc2ccccc21 | inactive |
| O=c1[nH]nc(OCCCc2ccc(Cl)cc2)c(NCc2cccnc2)c1Br | inactive |
| CN1CC(=O)NC1=NC(=O)Nc1cccc(Cl)c1 | inactive |

Source: PubChem BioAssay (NCATS)
